ARNT-TACC3 inh – disrupts binding between human ARNT and TACC3 | Q9Y6A5 | AlphaScreen His-ARNT PAS-B/GST-TACC3 binding, luminescence; TACC3 fragment carries E629A point mutation | inhibition, % at 9.99 µM | hit rate 0.66% among 390,000 | AID 623870;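 active = mean inhibition of replicates at least 50% and at least half of replicates each reaching 50%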;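 note: 0% = complete ARNT plus TACC3 wells and 100% = ARNT alone without TACC3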
AI-2 QS modul – modulators of Vibrio harveyi AI-2 quorum sensing system | Vibrio harveyi JMH597 AI-2 luminescence/OD600 ratio, 9 h; hits give low values; strain lacks LuxN and CqsS sensors; 0 = neutral-control median | activity change, % at 7.5 µM | hit rate 0.4% among 300,000; in the data active = activity change below about -75%, passing the limit was not always enough;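 note: luminescence divided by OD600 gain over 9 h not by final OD600 alone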
Rin1 Abl inh – human Rin1-Abl interaction inhibition; P00519+Q13671; TR-FRET Rin1/Abl binding, biochemical; inhibition, % at 7.35 µM; hit rate 0.4% among 360,000; in the data active = inhibition above about 5%, passing the limit was not always enough
HGIII-sPLA2 inh – Blocks human group III sPLA2 activity; hit rate 0.56% among 370,000; inhibition, % at 12.2 µM; QFRET BODIPY PC-A2 liposome hydrolysis, fluorescence;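 active = inhibition above mean plus 3 SD of compounds lying within the high and low control bounds, cut at about 19% in these data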;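 note: 0% = median of test compound wells and 100% = no enzyme DMSO wells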
Target sequence (Q9NZ20 whole entry, looked up): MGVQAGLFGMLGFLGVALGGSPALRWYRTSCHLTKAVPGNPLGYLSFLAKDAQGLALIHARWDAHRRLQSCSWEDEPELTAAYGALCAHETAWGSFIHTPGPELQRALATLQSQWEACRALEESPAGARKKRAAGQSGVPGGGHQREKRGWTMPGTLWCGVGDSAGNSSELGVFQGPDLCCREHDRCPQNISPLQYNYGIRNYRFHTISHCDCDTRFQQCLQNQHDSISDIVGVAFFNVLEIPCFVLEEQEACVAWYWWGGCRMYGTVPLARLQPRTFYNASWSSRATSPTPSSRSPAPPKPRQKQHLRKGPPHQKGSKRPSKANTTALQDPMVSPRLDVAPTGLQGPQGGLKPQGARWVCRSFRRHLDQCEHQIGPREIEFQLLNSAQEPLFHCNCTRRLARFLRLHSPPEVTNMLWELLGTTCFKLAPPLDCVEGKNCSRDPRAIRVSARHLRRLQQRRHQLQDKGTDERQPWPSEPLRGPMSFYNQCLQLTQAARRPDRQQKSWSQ
hGIII sPLA2 conf – human GIII-sPLA2 inhibition, confirmation; shares compounds with HGIII-sPLA2 inh; recombinant hGIII-sPLA2, BODIPY PC-A2 QFRET fluorescence; inhibition, % at 12.2 µM; hit rate 34% among 2,000;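 active = mean inhibition across triplicates above the hit cutoff set in the earlier primary screen, cut at about 19% in these data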;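 note: 0% = enzyme with DMSO and 100% = DMSO wells lacking enzyme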
BODIPY interf – optically interferes with 535nm fluorescence in sPLA2 counter-screen; shares compounds with HGIII-sPLA2 inh; BODIPY FL product fluorescence interference, QFRET; inhibition, % at 12.2 µM; hit rate 8.5% among 2,000; AID 743282;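 active = average inhibition above the solvent-only control mean plus 3 SD, cut at about 6% in these data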;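 note: 0% = DMSO with substrate plus product and 100% = DMSO with substrate alone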
BODIPY interf DR – interferes with 535nm fluorescence in dose response counter-screen | 240 tested, under 10 active | shares compounds with HGIII-sPLA2 inh | IC50, µM | BODIPY FL product fluorescence interference, cell-free | AID 743455;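 active = IC50 at or below 10 µM; inactive = IC50 above 10 µM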
Starred values were filed as active, the others as inactive. Shown are actives, neighbours in structure and some others; about 1.5% of the full set was active somewhere.

`CC12C(=O)N(NC(=O)c3ccncc3)C(=O)C1C1C=CC2C1` (stereo not drawn) gave ARNT-TACC3 inh -13, AI-2 QS modul 39, Rin1 Abl inh -3, HGIII-sPLA2 inh 21*, hGIII sPLA2 conf -5 and BODIPY interf -5.
Screening O=C(N/N=C/c1ccc2c(c1)OCO2)c1ccc(Br)o1 returned AI-2 QS modul 13, Rin1 Abl inh -2, HGIII-sPLA2 inh 19*, hGIII sPLA2 conf 1 and BODIPY interf -6.
Screening CO[C@H](CN(C)C(=O)c1cnccn1)[C@H](C)CN([C@H](C)CO)S(=O)(=O)c1ccc(C)cc1 returned ARNT-TACC3 inh -1.
`CN(C)Cc1ccccc1CCc1ccccc1` gave AI-2 QS modul 5, Rin1 Abl inh -1 and HGIII-sPLA2 inh 1.
`O=C(CNC(=O)c1ccc(Br)cc1)N/N=C/c1cccnc1` gave ARNT-TACC3 inh -2, AI-2 QS modul 4, Rin1 Abl inh 1 and HGIII-sPLA2 inh 0.
`CC(=O)c1ccc(NC(=O)CN2C(=O)NC3(CCCc4ccccc43)C2=O)cc1` (stereo not drawn) gave ARNT-TACC3 inh 5, Rin1 Abl inh 4 and HGIII-sPLA2 inh -2.
For C[C@@H]1CN([C@@H](C)CO)C(=O)Cc2cc(NC(=O)CCC(F)(F)F)ccc2O[C@H]1CN(C)Cc1ccc(Cl)c(Cl)c1 the results were ARNT-TACC3 inh 7.
For Clc1ccc(/C=N/N2CCCCC2)cc1 the results were ARNT-TACC3 inh -2, AI-2 QS modul 11, Rin1 Abl inh -1 and HGIII-sPLA2 inh 17.
Screening O=C(NCC1CC1)[C@H]1[C@H](CO)[C@H]2Cn3c(ccc(-c4cccnc4)c3=O)[C@@H]1N2Cc1nccs1 returned ARNT-TACC3 inh 10.
`CCCNC(=O)c1ccc2c(=O)c(O)c(-c3cccc(Br)c3)[nH]c2c1` gave ARNT-TACC3 inh -16, AI-2 QS modul -2, Rin1 Abl inh 3, HGIII-sPLA2 inh 20*, hGIII sPLA2 conf 10 and BODIPY interf -3.
`COc1ccc(NC2CCCN(Cc3cccc4cnccc34)C2)cc1` (stereo not drawn) gave ARNT-TACC3 inh -29, AI-2 QS modul 12, Rin1 Abl inh -2, HGIII-sPLA2 inh 20*, hGIII sPLA2 conf 7 and BODIPY interf -9.
`COc1cccc(S(=O)(=O)Nc2ccc3c(c2)OC[C@H](C)N(Cc2ccccc2F)C[C@H](C)[C@H](OC)CN(C)C3=O)c1` gave ARNT-TACC3 inh 2.
For COc1ccccc1N(C)S(=O)(=O)c1ccc(Cl)c(C(=O)NNC(=O)c2ccccc2O)c1 the results were ARNT-TACC3 inh 4, AI-2 QS modul 21, Rin1 Abl inh -1 and HGIII-sPLA2 inh 11.
Screening Fc1ccc(Cn2ccc3ccc(-c4ccc5ccn(Cc6ccc(F)cc6)c5c4)cc32)cc1 returned HGIII-sPLA2 inh 2.
For CCCNC(=O)C[C@@H]1CC[C@@H]2[C@H](COC[C@@H](O)CN2C(=O)c2ccccn2)O1 the results were ARNT-TACC3 inh 15.
Screening O=C(NC(=S)NNC(=O)c1ccccc1O)c1cccs1 returned ARNT-TACC3 inh 42, AI-2 QS modul 16, Rin1 Abl inh 0, HGIII-sPLA2 inh 30*, hGIII sPLA2 conf 30*, BODIPY interf -3 and BODIPY interf DR >122.
For CN=c1scc(-c2ccccc2F)n1/N=C/c1ccc[nH]1 the results were ARNT-TACC3 inh 14, AI-2 QS modul 9, Rin1 Abl inh 6, HGIII-sPLA2 inh 35*, hGIII sPLA2 conf 29*, BODIPY interf 3 and BODIPY interf DR >122.
Screening S=C(NCCc1ccccc1)N/N=C/c1cccs1 returned AI-2 QS modul 12, Rin1 Abl inh -2, HGIII-sPLA2 inh 20*, hGIII sPLA2 conf 20* and BODIPY interf -1.
Screening O=C(NCC[C@H]1CC[C@H](NC(=O)C2CCC2)[C@@H](CO)O1)c1ccc(F)cc1 returned ARNT-TACC3 inh -16.
CCn1cc(C2C3=C(CC(C)(C)CC3=O)N(c3ccc(C)cc3)C3=C2C(=O)CC(C)(C)C3)c(C)n1 was read as ARNT-TACC3 inh 5, Rin1 Abl inh -2, HGIII-sPLA2 inh 20*, hGIII sPLA2 conf -3 and BODIPY interf -12.
`Cc1ccc(C(=O)N/C(=C/c2ccccc2F)C(=O)NCCCn2ccnc2)cc1` gave ARNT-TACC3 inh 12, AI-2 QS modul 7, Rin1 Abl inh 0 and HGIII-sPLA2 inh -3.
Screening CN(C)c1ccc(NC(=O)Nc2ccc3c(c2)nnn3C)cc1 returned ARNT-TACC3 inh -4, AI-2 QS modul -6, Rin1 Abl inh -2, HGIII-sPLA2 inh 19*, hGIII sPLA2 conf 7 and BODIPY interf -4.
Screening CN(Cc1ccccc1)C(=O)c1c[nH]c2ccc(S(=O)(=O)N3CCOCC3)cc2c1=O returned AI-2 QS modul 16, Rin1 Abl inh -1, HGIII-sPLA2 inh 20*, hGIII sPLA2 conf -4 and BODIPY interf -6.
Cc1ccccc1NC(=S)NCC(c1cccnc1)N1CCOCC1 (stereo not drawn) was read as ARNT-TACC3 inh -16, AI-2 QS modul 23, Rin1 Abl inh -1 and HGIII-sPLA2 inh 0.
For O=C(CSCc1ccccc1Br)NNC(=S)NCc1ccco1 the results were ARNT-TACC3 inh -2, AI-2 QS modul 6, Rin1 Abl inh 0, HGIII-sPLA2 inh 40*, hGIII sPLA2 conf 48* and BODIPY interf 8.8*.
Screening C[C@@H]1CN([C@H](C)CO)C(=O)c2cc(-c3ccccc3F)cnc2O[C@@H]1CN(C)Cc1ccccc1 returned ARNT-TACC3 inh -4.
`CC(C1CC2CCC1C2)N1CC(O)=C(c2nc3ccccc3[nH]2)C1=N` (stereo not drawn) gave ARNT-TACC3 inh 8, AI-2 QS modul 18, Rin1 Abl inh -3, HGIII-sPLA2 inh 28*, hGIII sPLA2 conf 21* and BODIPY interf -4.
`O=C(NNC(=O)C1CCN(S(=O)(=O)c2c(Cl)cccc2Cl)CC1)c1ccccc1O` gave ARNT-TACC3 inh 31, AI-2 QS modul 53, Rin1 Abl inh 1, HGIII-sPLA2 inh 25*, hGIII sPLA2 conf 14 and BODIPY interf -3.
CCOC(=O)C1=C(c2ccccc2)NC(=S)NC1c1cc([N+](=O)[O-])ccc1OC (stereo not drawn) was read as ARNT-TACC3 inh 8, AI-2 QS modul 13, Rin1 Abl inh -7, HGIII-sPLA2 inh 23*, hGIII sPLA2 conf 18 and BODIPY interf 3.
S=C(Nc1ccccc1)Nc1nccs1 was read as ARNT-TACC3 inh 2, AI-2 QS modul 11, Rin1 Abl inh -1, HGIII-sPLA2 inh 27*, hGIII sPLA2 conf 30*, BODIPY interf 1 and BODIPY interf DR >122.
`O=c1c(C=NCCCO)c(-c2ccccc2)[nH]n1-c1nc2ccccc2s1` gave ARNT-TACC3 inh 9, AI-2 QS modul 14, Rin1 Abl inh 3 and HGIII-sPLA2 inh -13.

Assay outcomes from PubChem.
